# In the library only some 0.34% were active in any assay of this set; here they are far more common.
# Vif-APOBEC3G blk: qHTS for Inhibitors of Vif-A3G Interactions: qHTS; DNA dC->dU-editing enzyme APOBEC-3G (Homo sapiens), Q9HC16; HeLa A3G-eYFP + Vif (tagged APOBEC3G with the HIV-1 protein that degrades it), YFP fluorescence, overnight; hit rate 0.076% among 410,000; Potency, µM (titrated, usually from 46.1 µM), for inactives: at the highest dose activity, negative = active, most hits filed as inhibitors; further: on the % scale 0 is the no-effect control and ±100 the full control effect; nearly all actives have a fitted effect of over 60% in size
# Target sequence (Q9HC16 whole entry, looked up): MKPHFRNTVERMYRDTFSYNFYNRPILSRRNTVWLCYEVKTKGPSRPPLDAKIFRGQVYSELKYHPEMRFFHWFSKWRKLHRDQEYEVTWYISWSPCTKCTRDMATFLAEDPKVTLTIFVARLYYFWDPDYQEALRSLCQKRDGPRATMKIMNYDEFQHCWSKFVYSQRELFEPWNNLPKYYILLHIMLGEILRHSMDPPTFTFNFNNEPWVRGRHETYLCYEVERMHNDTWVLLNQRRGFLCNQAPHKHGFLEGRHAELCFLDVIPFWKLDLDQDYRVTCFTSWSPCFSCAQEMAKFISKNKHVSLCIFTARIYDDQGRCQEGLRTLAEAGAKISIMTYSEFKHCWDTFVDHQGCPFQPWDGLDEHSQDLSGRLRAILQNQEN
#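 HeLa cells stably expressing Vif and C-terminally eYFP-tagged A3G, seeded overnight at 37 deg C, then exposed to compound by pintool overnight at 37 deg C. Rise in yellow fluorescence (Ex 488/Em 500-530, Acumen) marks blocked Vif-driven A3G degradation.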
# Epigenetic reg: Quantitative High-Throughput Screen for Regulators of Epigenetic Control. hit rate 0.2% among 280,000. Potency, µM (highest dose often 53.9 µM), without a hit: at the top dose GFP activation, usual class: activators. murine LDR cells, GFP reporter derepression, 30 h. AID 1865, 2009; further: % of control where 0% means no effect; nearly all actives have a fitted effect of over 60% in size
#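 Murine LDR cells carrying a silenced, genomically integrated CMV-driven GFP reporter were exposed to compound for 30 hours at 37 C. After PBS washes, GFP-positive cells (20–120 um objects) were counted by laser-scanning microplate cytometry.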
# Vif-A3F inh: qHTS for Inhibitors of Vif-A3F Interactions: qHTS; Potency, µM (highest dose often 46.1 µM), inactives show at the highest dose activity, negative = active; hit rate 0.2% among 390,000; HeLa A3F-eYFP + Vif (tagged APOBEC3F with the HIV-1 protein that degrades it), YFP fluorescence increase; further: % of control where 0% means no effect; nearly all actives have a fitted effect of over 65% in size
#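 Fluorescence increase (Ex 488/Em 500-530) after overnight compound treatment at 37 deg C flags inhibition of Vif-driven A3F-eYFP loss in stable HeLa A3F-eYFP/Vif cells seeded overnight beforehand.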
# * marks the source's active call; other numbers are inactive results; i = inactive; ? = inconclusive; . = no result shown. The call rests on the fitted dose curve; in most records, active means well fitted curve in the direction sought with a large enough effect; inconclusive means small, poorly fitted or top-dose-only effect, or another doubt; inactive means no such curve, though single readings can be large; an effect the other way counts as inactive or inconclusive. Potency means the concentration at half of the fitted maximal effect.
SMILES,Vif-APOBEC3G blk,Epigenetic reg,Vif-A3F inh
CCOC(=O)c1ccccc1Nc1nc2ccc(C)cc2n2nnnc12,-4%,14%,?
CCc1ccc(NC(=O)c2sc3nc(C)c(C(=O)Nc4ccc(C)cc4C)c(-c4ccco4)c3c2N)cc1,-30%,18µM*,13µM*
CCOC(=O)COc1cc(C)c(Cl)cc1C(=O)c1ccn2nc(-c3ccc(OC)cc3)cc2n1,-11%,0%,-5%
CC(=O)Nc1ccc(S(=O)(=O)Nc2cccn(Cc3ccc(C)cc3)c2=O)cc1,1%,0%,9%
CCn1nc(-c2ccc(C)cc2)nc2c(=O)n(C)c(=O)nc1-2,-15%,.,.
C=C1C=C(C(F)F)n2ncc(C(=O)NC(C)CC)c2N1 (stereo not given),-4%,.,.
N=c1n(CC(=O)c2ccc([N+](=O)[O-])cc2)c2ccccc2n1Cc1ccc(Cl)cc1,-5%,16µM*,?
Cn1c(N)c(-c2ccccc2)c2ccc([N+](=O)[O-])cc2c1=O,8.9µM*,.,?
N#C/C(=C\c1ccc([N+](=O)[O-])o1)C(=O)Nc1ccc(F)cc1,?,?,22µM*
CN1/C(=C/c2cccc[n+]2CCO)Sc2ccccc21,-8%,.,8%
O=c1c(O)c(-c2cccs2)oc2ccc(Cl)cc12,?,0%,?
Cc1cc(/C=C/c2ccc3cc(N(C)C)ccc3[n+]2C)c(C)n1-c1ccccc1,.,22µM*,.
COc1ccc2c(c1OC)C(=O)N1c3ccccc3C(=O)N(Cc3ccco3)C21 (stereo not given),1%,.,.
CCc1ccc(NC(=O)Cn2c(-c3cncs3)nc3ccccc32)cc1,-3%,-3%,-13%
Cc1ccc(C)c(CSc2nc3c([nH]c4ccccc43)c(=O)n2C)c1,-1%,0%,-4%
O=C(Nc1ccccc1-c1nc2ccccc2[nH]1)c1ccc(N2C(=O)CCC2=O)cc1,?,13%,11µM*
c1ccc2c(c1)Nc1cc3ccccc3cc1S2,-1%,0%,1%
Cc1cccc(-c2nc(C)c(CCNC(=O)C(=O)Nc3ccc(C)c(C)c3)s2)c1,0%,0%,-2%
CC(C)C[C@@H](/C=C/S(C)(=O)=O)NC(=O)[C@H](CC(C)C)NC(=O)[C@H](CC(C)C)NC(=O)OCc1ccccc1,.,6.3µM*,.
COc1ccc(-c2nc3ccccc3[nH]2)cc1,-4%,-3%,-9%
CCOc1ccc(OCC)c(NC(=O)CCc2c(C)nc3c(c2C)c(=O)n(C)c(=O)n3C)c1,0%,0%,-2%
COc1cccc(NC(=O)c2sc3nc(C)c(C(=O)Nc4ccc(C)cc4C)c(-c4ccco4)c3c2N)c1,-21%,1%,?
COc1ccc(C2=NC3(CCCCCC3)N(CC(=O)Nc3cccc(Cl)c3)C2=O)cc1,.,-4%,.
Cc1ccc(C(=O)Nc2nc(-c3ccccn3)cs2)s1,-3%,.,-4%
COc1cc(/C=C2\SC(=S)N(NC(=O)c3ccc(O)c(OC)c3)C2=O)ccc1O,-19%,.,10µM*
SMILES,Vif-APOBEC3G blk,Epigenetic reg,Vif-A3F inh
CC(C)CC(=O)NC(c1cccs1)c1ccc2cccnc2c1O (stereo not given),-14%,-1%,-30%
C[n+]1ccnc2ccccc21,-15%,.,.
COC(=O)c1cccc(NC(=O)/C=C/c2cccc([N+](=O)[O-])c2)c1,-5%,3%,0%
Cc1ccc2c(c1)c1ccc3c(c1n2C)C(=O)C=CC3=O,-17%,1%,?
Cc1ccc(-c2csc(NC(=O)C3CC(=O)N(c4ccc5c(c4)OCCO5)C3)n2)o1 (stereo not given),-4%,.,.
CCc1ccc(/C=C2\CN(CC)Cc3c2nc2ccccc2c3C(=O)O)cc1,1%,16µM*,4%
COc1ccc(NC(=O)/C(C#N)=C\c2ccc(Br)o2)cc1,-12%,1%,-9%
COc1ccccc1NC(=O)CSc1nnc(-c2nonc2NC(C)=O)n1-c1ccccc1,-2%,-3%,-5%
COc1cc2c(NC3CCN(C)CC3)nc(N3CCCN(C)CC3)nc2cc1OCCCCCN(C)C,3%,.,.
O=C(NN1CCOCC1)c1cccc2ccccc12,0%,-1%,13%
CC[n+]1c(C)sc2cc(C)ccc21,0%,-4%,2%
O/N=C(/C[n+]1ccsc1)c1ccc(I)cc1,0%,.,.
CC(C)C(=O)NC(c1ccc(N(C)C)cc1)c1ccc2cccnc2c1O (stereo not given),-8%,.,.
Cc1ccc(CN(Cc2ccco2)C(=O)c2ccccc2Cl)o1,5%,8%,-3%
O=C(N=c1ccn(-c2nc3ccccc3nc2NS(=O)(=O)c2ccccc2)cc1)c1cccs1,?,?,25µM*
CCCOc1ccc(N)cc1N,?,?,22µM*
Cc1ccc2c(C)c(C(=O)N(Cc3ccc(N(C)C)cc3)Cc3ccco3)oc2c1C,.,-1%,.
COC1=C/C(=C/c2c(N)n3cc(C)sc3nc2=O)C=CC1=O,-16%,13%,0%
CN1C(=O)/C(=C/c2ccccc2OCc2ccc(F)cc2)N(C)C1=S,-3%,-1%,3.5µM*
CCCCN1C(=O)/C(=C/C=C2\Oc3ccccc3N2CC)SC1=S,1.6µM*,1µM*,i
Fc1ccccc1Nc1nc2ccccc2n2nnnc12,-27%,?,25µM*
Cc1ccc(NC(=O)/C(C#N)=C/c2ccc(C)s2)c(C)c1,11µM*,3.2µM*,?
CCOc1ccc(-c2cnc(NCc3ccc(OC)cc3OC)n2C)cc1,3%,0%,6%
COc1cccc(/C=C/c2nccc3ccccc23)c1OC,-21%,.,.
O=C(CNC(=O)C1CCCCC1)OCC(=O)c1ccc([N+](=O)[O-])cc1,2%,.,.
SMILES,Vif-APOBEC3G blk,Epigenetic reg,Vif-A3F inh
C/C(=N\NC(=O)c1ccc(O)cc1)c1ccc2c(c1)Nc1ccccc1S2,2%,0%,-19%
CCOc1cc(/C=C2/SC(=S)N(CC3CCCO3)C2=O)ccc1O (stereo not given),-15%,7%,22µM*
O=C(CC1Oc2ccccc2NC1=O)NCc1ccccc1 (stereo not given),-1%,2%,0%
COc1ccccc1N=c1oc2c(OC)cccc2cc1C(=O)NCc1ccco1,-1%,3%,-15%
c1ccc(-c2cnn3c(-c4ccccc4)c(-c4ccccc4)nc3n2)cc1,?,2.8µM*,?
CN1C(=O)/C(=C/c2ccccc2OCc2ccccc2)NC1=S,-1%,-3%,1%
COc1ccc(N(Cc2cccs2)C(=O)Nc2ccccc2)cc1,-4%,-2%,-4%
CC(=O)N/N=C/c1cc(C(C)C)cc(/C=N/NC(C)=O)c1O,?,0%,32µM*
COc1cc(OC)c(NC(=O)Nc2cccc(OCc3cc(=O)n4ccccc4n3)c2)cc1Cl,1%,6%,6%
CCOC(=O)N1CCc2c(sc3c2C(=O)NC(c2ccc(N(C)C)cc2)N3)C1 (stereo not given),?,5%,11µM*
CC(C)C(=O)N1c2ncnn2C2(CCCCC2)[C@@H]2CCCC[C@@H]21,0%,0%,1%
COc1ccc2c(CNC3CCC(C)CC3)c(C(=O)O)n(Cc3ccc(F)cc3)c2c1 (stereo not given),-3%,-1%,-1%
Cc1ccc2c(Cl)c(C)c(N3CCCC3)nc2n1,2%,1%,22µM*
